{"source": "PubChem BioAssay AID1814", "about": "(Broad Institute, 2009)", "note": "Screen size: about 300,000 compounds; about 22,000 (7.3%) were called active. Inconclusive results (about 2%) are left out. Only a selection was taken, and actives are over-represented in it overall. Values without a mark were called inactive. No stated cut-off is given here; in the data, active means activity score below about -60%; inconclusive means mostly about -28% to -61%; inactive means positive scores."}
{"experiment": "Activators working through SNCA 5'UTR binding (MLPCN) (AID 1814)", "details": "alpha-synuclein 5'UTR reporter, activators screen; stronger effect = lower value; tested at 7.5 µM"}
{"smiles": "CCOc1ccc2cc(C#N)c(SCC(=O)OC)nc2c1", "activity score": "-145% (active)"}
{"smiles": "CCOc1ccc2nc(Nc3nc4ccc(NC(C)=O)cc4s3)sc2c1", "activity score": "-88.4% (active)"}
{"smiles": "CC(=O)Nc1ccc(/C=C/C(=O)c2ccccc2)cc1", "activity score": "-201% (active)"}
{"smiles": "COc1cc(OC)cc(C(=O)Nc2ccc(-c3nc4ccccc4o3)c(O)c2)c1", "activity score": "-61.8% (active)"}
{"smiles": "Cc1ccc(-c2csc(NC(=O)Cc3cccs3)n2)cc1C", "activity score": "-200% (active)"}
{"smiles": "O=C(/C=C/c1ccc2c(c1)OCCO2)c1ccc(O)cc1", "activity score": "-260% (active)"}
{"smiles": "COc1ccc(/C(N)=N/OC(=O)Cc2ccccc2)cc1", "activity score": "-125% (active)"}
{"smiles": "CCOc1ccc(C2c3[nH]c4ccccc4c3CCN2Cc2cn(CC)nc2C)cc1", "note": "(configuration not stated)", "activity score": "-101% (active)"}
{"smiles": "O=c1c2ccccc2ncn1/N=C/c1ccccc1", "activity score": "-192% (active)"}
{"smiles": "O=[N+]([O-])c1ccc(N/N=C/c2ccccc2)cc1", "activity score": "-210% (active)"}
{"smiles": "Cn1c(CCN2CCCCCC2)nc2cc(NC(=O)Nc3ccccc3)ccc21", "activity score": "-91.9% (active)"}
{"smiles": "O=[N+]([O-])c1cc(Br)c(O)c(/C=N/Nc2nc3ccccc3s2)c1", "activity score": "-87.6% (active)"}
{"smiles": "CN1C(=O)/C(=C\\c2cc(Br)cs2)c2ccccc21", "activity score": "-188% (active)"}
{"smiles": "Cc1ccnc(Nc2nc3ccccc3s2)n1", "activity score": "-81.3% (active)"}
{"smiles": "CC(C)c1cc(C(=O)N/N=C/C(Br)=C/c2ccccc2)n[nH]1", "activity score": "-105% (active)"}
{"smiles": "Cc1nn(-c2ccccc2)c(C)c1NC(=O)CCl", "activity score": "-101% (active)"}
{"smiles": "CC(=O)N(C)c1ccc(NC(=O)Nc2cccc3ccccc23)cc1", "activity score": "-70.7% (active)"}
{"smiles": "CN1C2CCC1/C(=C\\c1ccccc1Cl)C(=O)/C2=C\\c1ccccc1Cl", "activity score": "-89% (active)"}
{"smiles": "COc1ccc(/C=C2\\SC(=S)N(CCCC(=O)NC3CCCC3)C2=O)cc1OC", "activity score": "83.7%"}
{"smiles": "COc1ccc(/C=N/Nc2nc3ccccc3o2)cc1OC", "activity score": "-162% (active)"}
{"smiles": "Oc1ccc(/C=N/Nc2ccc(C(F)(F)F)cn2)cc1O", "activity score": "-195% (active)"}
{"smiles": "Cc1cccc2nc(CNc3ccc(F)cc3)cn12", "activity score": "-64.9% (active)"}
{"smiles": "COc1ccc(/C(O)=C2/C(=O)C(=O)N(CCCN(C)C)C2c2ccccc2)cc1OC", "note": "(configuration not stated)", "activity score": "-86.9% (active)"}
{"smiles": "O=C(c1cc(COc2ccc(F)cc2F)on1)N1CCOCC1", "activity score": "-124% (active)"}
{"smiles": "O=C(NCCNc1ccccc1[N+](=O)[O-])c1ccccc1F", "activity score": "-168% (active)"}
{"smiles": "Cc1cccc(C(=O)NC(=S)N(C)C2CCCCC2)c1", "activity score": "-74.3% (active)"}
{"smiles": "Cc1sc(NC(=O)C2=COCCO2)c(C#N)c1C", "activity score": "-110% (active)"}
{"smiles": "S=C(Nc1cccc(Cl)c1)Nc1ccc2cn[nH]c2c1", "activity score": "-89.3% (active)"}
{"smiles": "CCC(C)c1ccc(NC(=S)NCc2ccccn2)cc1", "note": "(configuration not stated)", "activity score": "-123% (active)"}
{"smiles": "O=C(c1nnc(-c2ccc(Cl)cc2)o1)C1CCCC1", "activity score": "-86.2% (active)"}
{"smiles": "O=C(c1cc(COc2c(F)cccc2F)on1)N1CCSCC1", "activity score": "-165% (active)"}
{"smiles": "CCCc1cc(C(=O)Nc2ccc(C(=O)OC)cc2)cs1", "activity score": "-74% (active)"}
{"smiles": "CN(Cc1ccco1)S(=O)(=O)c1nnc(NC(=O)c2ccccc2)s1", "activity score": "-95.2% (active)"}
{"smiles": "CCCOc1ccc(-c2nc(N)n[nH]2)cc1", "activity score": "-93.7% (active)"}
{"smiles": "COc1ccc(Cc2nnc(N/N=C/c3ccccc3O)[nH]c2=O)cc1OC", "activity score": "91.4%"}
{"smiles": "Cc1cccc(NC(=O)c2cccc(C(F)(F)F)c2)c1", "activity score": "-71.9% (active)"}
{"smiles": "COc1ccccc1-c1nnc(-c2ccc(F)cc2)o1", "activity score": "-122% (active)"}
{"smiles": "O=C(NCCSc1ccccc1)c1ccco1", "activity score": "-162% (active)"}
{"smiles": "CCOC(=O)c1sc(=NC(=O)/C=C/c2cccs2)n(C)c1C", "activity score": "-201% (active)"}
{"smiles": "Oc1ccc(-c2cccc(-c3ccc(O)cc3)c2)cc1", "activity score": "-135% (active)"}
{"smiles": "Cc1nn(-c2ccccc2)c(Cl)c1/C=C/C(=O)c1ccc(O)cc1", "activity score": "-125% (active)"}
{"smiles": "Cc1cc(NC(=O)CSc2nc3c(cc2C#N)CCCCC3)no1", "activity score": "-104% (active)"}
{"smiles": "CCN(CC)CCOc1ccc2c(c1)C(=NNC(=O)c1ccccn1)c1cc(OCCN(CC)CC)ccc1-2", "activity score": "109%"}
{"smiles": "Cn1c(=O)n(C)c2cc(C(=O)Nc3ccc(Br)cc3)ccc21", "activity score": "-80.7% (active)"}
{"smiles": "O=C(Nc1ccc(Cl)cn1)Nc1cccs1", "activity score": "-78.6% (active)"}
{"smiles": "O=C1/C(=C\\Nc2ccccc2)CCN1c1ncccn1", "activity score": "-99.5% (active)"}
{"smiles": "N#C/C=C\\Oc1ccc(Cl)cc1N", "activity score": "-166% (active)"}
{"smiles": "C=CCN(C(=O)Nc1ccc2oc(C)nc2c1)c1ccccc1", "activity score": "-65.8% (active)"}
{"smiles": "Cc1cc2nc(-c3ccc(NC(=O)c4cccnc4)cc3)oc2cc1C", "activity score": "-164% (active)"}
{"smiles": "Cc1ccc(-c2nc(-c3cccnc3)sc2CC(=O)Nc2ccc(C)c(Cl)c2)cc1", "activity score": "54.1%"}
{"smiles": "COc1ccccc1Nc1ncc(C(C)=O)c(C)n1", "activity score": "-80.4% (active)"}
{"smiles": "CC(C)n1c(O)c(N=Nc2ccccn2)c2ccccc21", "activity score": "-76.9% (active)"}
{"smiles": "Cc1ccc2nc(-c3ccncc3)cc(C(=O)Nc3ccc(OC(F)F)cc3)c2c1", "activity score": "67.6%"}
{"smiles": "CCCCC(=O)Nc1ccc2c(c1)OCCO2", "activity score": "-102% (active)"}
{"smiles": "CCOC(=O)C1(Cc2ccccc2C(F)(F)F)CCN(C(=O)c2cc(C)n(C)n2)CC1", "activity score": "-117% (active)"}
{"smiles": "O=C(Nn1c(SCc2ccc([N+](=O)[O-])cc2)nc2ccccc2c1=O)c1ccc(F)cc1", "activity score": "-81.2% (active)"}
{"smiles": "CSc1ccccc1OCc1cc(C(=O)N2C[C@H]3CC[C@H]2C3)no1", "activity score": "-85.5% (active)"}
{"smiles": "CCCc1nnc(NC(=O)c2cccs2)s1", "activity score": "-80.1% (active)"}
{"smiles": "COc1ccccc1/C=N/Nc1nc(C)c(C(C)=O)s1", "activity score": "-154% (active)"}
{"smiles": "O=C(Nc1cccc2ccccc12)c1onc2c1CCCC2", "activity score": "-204% (active)"}
{"smiles": "Cc1ccc(Oc2nc(-c3ccccn3)nc3ccccc23)cc1", "activity score": "-92.6% (active)"}
{"smiles": "Oc1ccc(CNc2ccccc2O)cc1", "activity score": "-62.2% (active)"}
{"smiles": "Cc1ccc(NC(=O)c2ccn(C(=O)Nc3ccccc3)n2)c(C)c1", "activity score": "-69.3% (active)"}
{"smiles": "Nc1c(C(=O)c2cccs2)sc2nsc(SCCN3CCCCC3)c12", "activity score": "-213% (active)"}
{"smiles": "S=C(NCCc1ccccc1)NCC1CCCO1", "note": "(configuration not stated)", "activity score": "-78.2% (active)"}
{"smiles": "Cc1c(C(=O)Nc2ccccc2)sc2nc3n(c(=O)c12)CCCCC3", "activity score": "-136% (active)"}
{"smiles": "Cc1ccc(-c2csc(NC(=O)c3cnccn3)n2)cc1C", "activity score": "-97.7% (active)"}
{"smiles": "[O-][n+]1onc2c1CCc1[nH]c(-c3ccccc3)nc1-2", "activity score": "-130% (active)"}
{"smiles": "O=C(Nc1ccc(O)cc1)c1ccc(NC(=O)c2ccco2)cc1", "activity score": "-72.7% (active)"}
{"smiles": "Cc1ccc(NC(=O)c2csc3c2CCCC3)cc1", "activity score": "-158% (active)"}
{"smiles": "COc1ccc(NC(=O)CSc2nc(SC)ns2)c(OC)c1", "activity score": "-118% (active)"}
{"smiles": "O=C(Nc1ccc2c(c1)CCC2)c1ccc(Br)s1", "activity score": "-159% (active)"}
{"smiles": "N/C(=N\\OC(=O)CC1CCCCC1)c1ccccc1", "activity score": "-116% (active)"}
{"smiles": "CCOC(=O)C1C(=O)C=C(c2ccc(OC)cc2)CC1c1ccco1", "note": "(configuration not stated)", "activity score": "-74.2% (active)"}
{"smiles": "CCOC(=O)c1c(C)[nH]c2c1-c1ccccc1C(=O)C2=O", "activity score": "99.5%"}
{"smiles": "Cc1nc2cc(NCc3cccs3)ccc2n1C", "activity score": "-107% (active)"}
{"smiles": "Cc1ccnc(NC(=O)CCNS(=O)(=O)c2ccc(C)c(C)c2)c1", "activity score": "-87.9% (active)"}
{"smiles": "Fc1ccc(-c2csc(-c3ccc(C4SCCS4)cc3)n2)cc1F", "activity score": "-125% (active)"}
{"smiles": "COCc1cc(C)nc(SCC(=O)Nc2cccc(C)c2)c1C#N", "activity score": "-67.6% (active)"}
{"smiles": "COc1cccc2cc(C(N)=O)/c(=N\\NC(=O)c3ccccc3)oc12", "activity score": "-61.9% (active)"}
{"smiles": "Cc1nc2ccccc2nc(=O)c1NNc1ccc([N+](=O)[O-])cc1", "activity score": "-109% (active)"}
{"smiles": "O=C1c2ccccc2C(=O)c2c1cccc2N1CCN(CCO)CC1", "activity score": "-64.5% (active)"}
{"smiles": "CC(/C=N/NC(=O)c1cc(-c2ccc3ccccc3c2)n[nH]1)=C\\c1ccco1", "activity score": "-220% (active)"}
{"smiles": "CCc1nnc(NC(=O)/C=C/c2ccc(C)o2)s1", "activity score": "-74.1% (active)"}
{"smiles": "COc1cc(/C=N/O)ccc1OCc1ccc([N+](=O)[O-])cc1", "activity score": "-86.3% (active)"}
{"smiles": "Clc1ccc(-c2cc(-c3ccccn3)on2)c(Cl)c1", "activity score": "108%"}
{"smiles": "O=C(NNC(=S)Nc1ccc(Br)cc1Cl)c1ccco1", "activity score": "-157% (active)"}
{"smiles": "c1ccc(CN2CCC(N=C3NN=C(c4ccc5c(c4)OCCO5)CS3)CC2)cc1", "activity score": "-223% (active)"}
{"smiles": "COc1ccc2c3c1O[C@H]1C[C@@H](O)C=C[C@@]31CCN(C)C2", "activity score": "62%"}
{"smiles": "CCn1c(SCC(=O)Nc2cccc(F)c2)nnc1-c1cc2cc(Br)ccc2o1", "activity score": "-71.9% (active)"}
{"smiles": "Cc1cccc(NC(=S)NC(=O)c2ccc(Br)o2)c1", "activity score": "-131% (active)"}
{"smiles": "CS(=O)(=O)C1=NN2C(=N)/C(=C\\c3ccc(OCCOc4ccccc4)cc3)C(=O)N=C2S1", "activity score": "-73.6% (active)"}
{"smiles": "CCc1c(C)c2ccc(OC3CCCCC3=O)cc2oc1=O", "note": "(configuration not stated)", "activity score": "-133% (active)"}
{"smiles": "O=C(NC1CCCCC1)c1cc(C2CC2)on1", "activity score": "-78% (active)"}
{"smiles": "O=c1c2cc(-c3ccccc3)sc2nc2n1N=C(c1cccs1)CS2", "activity score": "-105% (active)"}
{"smiles": "Nc1nnc(SCC(=O)Nc2ccc3nc(SCC(=O)Nc4ccccc4)sc3c2)s1", "activity score": "-107% (active)"}
{"smiles": "COc1ccc(N=C(C)c2sc3ccccc3c2O)cc1", "activity score": "-125% (active)"}
{"smiles": "O=C(NC(=S)Nc1ccccc1C(=O)O)c1ccc(-c2ccc(Br)cc2)o1", "activity score": "-123% (active)"}
{"smiles": "C/C(=C\\c1ccco1)CN1CCC(N2CCC(C(=O)N3CCOCC3)CC2)CC1", "activity score": "-135% (active)"}
{"smiles": "COc1ccc(CCc2nc(-c3cccs3)no2)cc1", "activity score": "-148% (active)"}
{"smiles": "Nc1ccccc1SCc1cc([N+](=O)[O-])cc2c1OCOC2", "activity score": "-66.8% (active)"}
{"smiles": "Cc1nn(C(=O)c2ccoc2C)c(N)c1-c1ccccc1", "activity score": "-109% (active)"}
{"smiles": "Oc1oc(-c2ccccc2Br)nc1/C=N/c1ccccn1", "activity score": "-124% (active)"}
{"smiles": "O=C(NCc1ccco1)c1sc2cccc(F)c2c1Cl", "activity score": "-99.4% (active)"}
{"smiles": "CN1CCN(c2ccc(NC(=O)c3ccccc3)cc2)CC1", "activity score": "-102% (active)"}
{"smiles": "Cn1c(=NC(=O)c2ccco2)sc2cccc(F)c21", "activity score": "-151% (active)"}
{"smiles": "O=C(NC(=S)Nc1ccc(Cl)cc1Cl)C1CC1", "activity score": "-107% (active)"}
